# Test results from PubChem BioAssay (Tox21).
# Inconclusive results are not listed. Active and inactive are the calls of the source. Calls come from the whole dose curve; as a rule, active = well fitted cell-killing curve with a large enough effect in the repeat runs; inconclusive = weak or mixed curves, or effect the other way; inactive = no such curve, though single readings can be large or run the other way.
# Test: qHTS assay for small molecule activators of the heat shock response signaling pathway - cell viability counter screen (AID 743209); note: nearly all actives have a fitted effect of over 50% in size
# Conditions: HSE-bla HeLa viability, CellTiter-Glo luminescence, 5 h; series mostly up to 62.6 µM
# Source text: U.S. Tox21 Program National Center for Advancing Translational Sciences [NCATS] NIH Chemical Genomics Center [NCGC] U.S. Environmental Protection Agency [EPA] National Institutes of Environmental Health Sciences [NIEHS] National Toxicology Program [NTP] U.S. Food and Drug Administration [FDA] Tox21 Assay Overview: Various chemicals, environmental and physiological stress conditions may lead to the activation of heat shock response/ unfolded protein response (HSR/UPR). There are three heat shock transcription factors (HSFs) (HSF-1, -2, and -4) mediating transcriptional regulation of the human HSR. To identify the compounds that activate HSR signaling, HSE-bla HeLa cell line (Invitrogen, Carlsbad, CA, USA) containing a beta-lactamase reporter gene under the control of the heat shock response elements was used to screen Tox21 10K compound library. The cytotoxicity of the Tox21 compound library against the HSE-bla HeLa cell line was tested in parallel by measuring the cell viability using CellTiter-Glo assay (Promega, Madison, WI) in the same wells.
# Tox21 Assay Protocol Summary: The CellSensor HSE-bla HeLa cells (Invitrogen, Carlsbad, CA, USA) were dispensed at 1500 cells/6uL/well into 1536-well black wall/clear bottom plates using a Multidrop combi (Thermo Fisher Scientific, Waltham, MA) dispenser. After the assay plates were incubated at 37 C and 5% CO2 overnight, 23 nL of compounds dissolved in DMSO, positive controls or DMSO only was transferred to the assay plate by a Pintool station (Kalypsys, San Diego, CA). The plates were incubated at 37 C for 5 h. After 1 uL of LiveBLAzerTM B/G FRET substrate was added using a Flying Reagent Dispenser (FRD, Beckman Coulter, Indianapolis, IN, USA), the plates were incubated at room temperature for 2.5 h, and fluorescence intensity was measured by an Envision plate reader (PerkinElmer, Shelton, CT). For cell viability readout that measures cytotoxicity, 3 ul/well of CellTiter-Glo reagent was added into the assay plates using a FRD. After 30 min incubation at room temperature, the luminescence intensity in the plates was measured using a ViewLux (PerkinElmer) plate reader.
row,SMILES,outcome
1,CC[C@H](NC(C)C)[C@H](O)c1ccc(O)c2[nH]c(=O)ccc12,inactive
2,OCCc1ccncc1,inactive
3,CCCCCCCCC(=O)OCC(C)OC(=O)CCCCCCCC (stereo not given),inactive
4,C[C@H](N)C(=O)N[C@@H](C)C(=O)NC1[C@H]2CN(c3nc4c(cc3F)c(=O)c(C(=O)O)cn4-c3ccc(F)cc3F)C[C@@H]12 (stereo not given in full),inactive
5,NC(=O)c1ccccc1C(N)=O,inactive
6,C/C(=C\C(C)CC(C)CC(C)C)C1CC(=O)OC1=O (stereo not given),inactive
7,OCCOc1cccc(OCCO)c1,inactive
8,CC(C)Cc1nccs1,inactive
9,CCC1=C(C)CN(C(=O)NCCc2ccc(S(=O)(=O)NC(=O)NC3CCC(C)CC3)cc2)C1=O (stereo not given),inactive
10,O=C(Nc1ccccc1)c1cc([N+](=O)[O-])ccc1Cl,inactive
11,c1ccc(CCNc2nc(-c3ccccc3)cs2)cc1,inactive
12,CCCCCCCCCCCCSCCOCCO,inactive
13,CC(=O)OCC(=O)[C@@]1(O)CC[C@H]2[C@@H]3CCC4=CC(=O)C=C[C@]4(C)[C@@]3(F)[C@@H](O)C[C@@]21C,inactive
14,CC1(C)C(=O)NC(=O)N1CO,inactive
15,CC(C)(O)C(=O)O,inactive
16,COc1ccc(/C=C/S(=O)(=O)NC(=O)c2ccc(C)cc2Cl)cc1,inactive
17,C/C=C1\[C@H]2C=C(C)C[C@]1(N)c1ccc(=O)[nH]c1C2,inactive
18,CCOC(C)OCC,inactive
19,COC(=O)/C=C/C(C)=C\C=C\C(C)=C\C=C\C=C(C)\C=C\C=C(C)\C=C\C(=O)O,inactive
20,CS(C)=O,inactive

row,SMILES,outcome
1,CC(C)(C)c1cc(C=O)cc(C(C)(C)C)c1O,inactive
2,Cc1c(-c2cccnc2)c2ccccc2n1CCCCC(=O)O,inactive
3,SCCOCCOCCS,inactive
4,N#C[C@@H]1CC(F)(F)CN1C(=O)CNC1CC2CCC(C1)N2c1ncccn1 (stereo not given in full),inactive
5,CCN(CCCCOC(=O)c1ccc(OC)c(OC)c1)C(C)Cc1ccc(OC)cc1 (stereo not given),inactive
6,COc1cccc([C@H](O)C2CCN(CCc3ccc(F)cc3)CC2)c1OC,inactive
7,CC(=O)Nc1cccc(N)c1,inactive
8,C[C@H](CN1CCCC1)C(=O)c1ccc(C(F)(F)F)cc1,inactive
9,Cc1c(Cl)cccc1Nc1ccccc1C(=O)O,inactive
10,CCOc1ccc(NC(C)=O)cc1N,inactive
11,CCCC(=O)OCCC(C)C,inactive
12,C/C(=C(\CCO)SS/C(CCO)=C(\C)N(C=O)Cc1cnc(C)nc1N)N(C=O)Cc1cnc(C)nc1N,inactive
13,Nc1ncnc2c1ncn2[C@@H]1O[C@H](CO)[C@@H](O)[C@H]1O,inactive
14,Oc1ccc(CCNCCCCCCNCCc2ccccc2)cc1O,inactive
15,Cc1ccc(S(=O)(=O)NC(=O)NC2CCCC2)cc1,inactive
16,Cc1c(N=C=O)cccc1N=C=O,inactive
17,O=c1c2ccccc2oc2ccccc12,inactive
18,CCc1ccc2c(c1)C(=O)c1ccccc1C2=O,inactive
19,CCc1cnc(C(=O)O)c(C(=O)O)c1,inactive
20,COc1ccnc2c1CCCCC2S(=O)c1nc2ccccc2[nH]1 (stereo not given),inactive
